Sfp inh: qHTS Assay for Inhibitors of Bacillus subtilis Sfp phosphopantetheinyl transferase (PPTase) | Biochemical Sfp PPTase activity, qHTS | Potency, µM, without a hit: largest response in the series, negative = inhibition, most hits filed as inhibitors | actives 3.5% (n = 310,000);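 note: the enzyme is Sfp with the accession as filed and its product quenches rhodamine fluorescence; 0% = enzyme reaction without inhibitor and -100% = no enzyme wells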
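Compounds were incubated with enzyme (final 15 nM) for 15 min at room temperature before substrate addition started the reaction. Fluorescence at 525 nm excitation, 598 nm emission was recorded immediately and after 30 minutes.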
L3MBTL1 block: qHTS Assay for the Inhibitors of L3MBTL1; AlphaScreen L3MBTL1–H3K9me1 peptide binding; Potency, µM (top dose mostly 57.1 µM), without a hit: at the highest dose activity, negative = inhibition, most hits filed as inhibitors; actives 0.66% (n = 230,000); AID 485360, 2010; note: % is set by controls: 0 for no effect and ±100 for the full control effect; nearly all actives have a fitted effect of over 60% in size
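Displacement of a biotinylated histone H3(1-15) peptide monomethylated at Lys9 (75 nM) from L3MBTL1 (50 nM) was measured by AlphaScreen after a 30 min room-temperature compound incubation; cefsulodin titration served as intraplate control.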
JMJD2A Tudor inh: qHTS Assay for Inhibitors of JMJD2A-Tudor Domain; Lysine-specific demethylase 4A (Homo sapiens), O75164; AlphaScreen JMJD2A-Tudor / H3K4me3 peptide binding; Potency, µM (titrated, usually from 114 µM), without a hit: top-dose activity change, negative = inhibition, most hits filed as inhibitors; actives 4.4% (n = 390,000); AID 504339, 2011; note: % is set by controls: 0 for no effect and ±100 for the full control effect; nearly all actives have a fitted effect of over 50% in size
G9a inh: qHTS Assay for Inhibitors of Histone Lysine Methyltransferase G9a; Histone-lysine N-methyltransferase EHMT2 (Homo sapiens), Q96KQ7; G9a H3K9 monomethylation, AlphaScreen, 2 h; Potency, µM (highest dose often 102 µM), inactives show at the top dose activity, negative = inhibition, most hits filed as inhibitors; actives 8.8% (n = 350,000); AID 504332, 2011; note: % is set by controls: 0 for no effect and ±100 for the full control effect; nearly all actives have a fitted effect of over 75% in size
Target sequence (Q96KQ7 913-1193 limits assumed): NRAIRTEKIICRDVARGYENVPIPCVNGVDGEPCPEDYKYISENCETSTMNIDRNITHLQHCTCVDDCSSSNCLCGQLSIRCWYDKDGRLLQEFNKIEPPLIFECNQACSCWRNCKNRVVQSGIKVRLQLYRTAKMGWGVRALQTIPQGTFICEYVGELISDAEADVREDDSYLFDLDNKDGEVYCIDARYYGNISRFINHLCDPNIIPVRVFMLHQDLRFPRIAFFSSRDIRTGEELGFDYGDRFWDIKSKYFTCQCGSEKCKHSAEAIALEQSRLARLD
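Readings reflect AlphaScreen signal from monomethyl-H3K9 antibody detection. HMT at 20 nM; substrate b-H3K9 500 nM; cofactor SAM 20 uM; 2 h RT reaction; compounds tested as titrations in qHTS with 15 min preincubation.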
HP1b chromo inh: HTS for Inhibitors of HP1-beta Chromodomain Interactions with Methylated Histone Tails; AID 540317, 2011; Chromobox protein homolog 1 (Homo sapiens), P83916; AlphaScreen HP1-beta / biotin-H3K9me3 peptide binding; actives 0.56% (n = 390,000); Potency, µM (titrated, usually from 114 µM), inactives show at the top dose activity change, negative = inhibition, hits mostly inhibitors; note: nearly all actives have a fitted effect of over 70% in size
Target sequence (P83916 whole entry, looked up): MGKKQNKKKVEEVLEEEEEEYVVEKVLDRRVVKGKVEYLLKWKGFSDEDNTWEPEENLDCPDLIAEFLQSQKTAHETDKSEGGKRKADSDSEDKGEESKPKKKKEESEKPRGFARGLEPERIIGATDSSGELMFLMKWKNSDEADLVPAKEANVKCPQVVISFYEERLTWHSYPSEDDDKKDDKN
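AlphaScreen: HP1-beta (50 nM) preformed 30 min with biotin-H3(1-18)K9me3 peptide (50 nM) in PBS pH 7.4, 0.01% Tween-20. Compound added for 30 min at RT, then streptavidin donor/nickel chelate acceptor beads (10 ug/mL) for 30 min.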
BAZ2B inh: qHTS Assay for Inhibitors of BAZ2B | Bromodomain adjacent to zinc finger domain protein 2B (Homo sapiens), Q9UIF8 | AlphaScreen BAZ2B-H3K14Ac peptide displacement | Potency, µM (doses to about 114 µM), without a hit: at the highest dose activity change, negative = inhibition, usual class: inhibitors | actives 4.4% (n = 360,000) | AID 504333, 2011; note: % is set by controls: 0 for no effect and ±100 for the full control effect; nearly all actives have a fitted effect of over 60% in size
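Inhibition is scored as reduced AlphaScreen emission. The BAZ2B/b-H3(5-23)K14Ac complex (50 nM each) in PBS pH 7.4, 0.01% Tween-20 meets compound (up to 110 uM) for 30 min at RT before bead addition.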
Starred values were filed as active, the others as inactive; u = inconclusive; x = no result shown; ! = not active in a repeat; [ ] = dose if it differs, or a comment. Shown are actives, neighbours in structure and some others; about 12% of the full set was active somewhere. Calls come from the whole dose curve; as a rule, active = well fitted curve in the direction sought with a large enough effect; inconclusive = small, poorly fitted or top-dose-only effect, or another doubt; inactive = no such curve, though single readings can be large; an effect the other way counts as inactive or inconclusive. Potency is the fitted concentration of half-maximal effect.

SMILES | Sfp inh | L3MBTL1 block | JMJD2A Tudor inh | G9a inh | HP1b chromo inh | BAZ2B inh
Cc1ccccc1-c1cc(C(=O)Nc2sc(C(=O)OC(C)C)c(C)c2C#N)c2ccccc2n1 | 40µM* | -6% | 56µM* | 45µM* | u | -1%
O=C(CNc1ccccc1)NNC1=NCCC1 | u | 2% | -4% | 10µM* | 24% | u
Cc1nc(N)sc1N=Nc1ccc(F)cc1 | -28% | x | u | 45µM* | u | -8%
COc1ccc(NC(=O)CSc2nccn2Cc2ccco2)cc1 | -4% | x | -28% | -32% | -10% | -24%
CC1=C(C(=O)O)N2C(=O)C(NC(=O)c3nn(C)cc3Cl)C2SC1 (stereo not given) | 40µM* | 4% | -16%[11.4 µM] | u | 2% | -11%
C(=N\N(c1ccccc1)c1ccccc1)/c1ccc2c(c1)OCO2 | 5% | -3% | -4% | 31% | 22% | -1%
COCCn1c(=O)c(-c2cccs2)nc2cnc(Oc3ccccc3)nc21 | 4% | x | x | -5%[0.501 µM] | x | x
CSc1c(-c2ccccc2)nc2ccc(Cl)cc2c1C(=O)O | -2% | -6% | -2% | 41%[12.7 µM] | 17% | -35%
O=C(CCCc1cccs1)Nc1nc(-c2ccc(F)cc2)cs1 | 6% | 1% | -1% | -11%[59 µM] | 40% | -7%
COc1ccc(-n2c(SCC(=O)Nc3cc(C)cc(C)c3)nc3c(oc4ccccc43)c2=O)cc1 | x | x | 0% | 10%[59 µM] | 25% | 1%
Nc1sc2c(c1C(=O)NC1CCS(=O)(=O)C1)CCCC2 (stereo not given) | 20µM* | -1% | -34% | 7.9µM* | -6% | -7%
Cc1ccc(Nc2nc(NCc3ccco3)nc3nccnc23)cc1 | x | x | -7% | x | 34% | x
c1csc(CSc2nc3ccccc3s2)c1 | -23% | 65% | 160% | 313% | 180% | 400%
CC(=O)Nc1nonc1-c1nnc(SCC(=O)Nc2cccc(C)c2C)n1-c1ccccc1 | x | x | 11% | -8%[59 µM] | 35% | 3%
O=C(NCCNC(=O)c1ccco1)c1ccc(F)cc1 | 23% | 8% | -3% | -2% | 0% | -10%
Cc1cccc(OCCCN2CCCCCC2)c1 | -16% | 52%[11.4 µM] | 7.9µM* | 6.3µM* | u | 79µM*
CN1CCc2cc(O)c(O)cc2C(c2ccccc2)C1 (stereo not given) | x | 2% | -24% | 11µM* | -5% | -22%
COc1cc(/C=N/NC(=O)c2cc(-c3cccn3C)n[nH]2)cc(OC)c1OC | 6% | -13% | u | x | -32% | 40µM*
COC(=O)C1=C(C(=O)OC)SC(=C2C(=S)C(C)(C)N(C(=O)C(C)C)c3ccccc32)S1 | u | x | 11µM* | 1.8µM* | 7.1µM* | 8.9µM*
COc1ccc2ccccc2c1CNC(C)CCc1ccccc1 (stereo not given) | -17% | 2% | 79µM* | x | -1% | -15%
CCc1ccccc1OCCCCN1CCCCC1 | -1% | -2% | 1.8µM* | 40µM* | u | u
CCc1cc2c(SCc3nc4sc(C(C)=O)c(C)c4c(=O)[nH]3)ncnc2s1 | -9% | -11% | u | 20µM* | 30% | -14%
CNC(=S)N/N=C/c1c2ccccc2c(Cl)c2ccccc12 | -2% | x | -7% | 18µM* | 14% | -19%
NNc1nc2ccc(Cl)cc2s1 | -22% | -4% | 79µM* | 56µM* | -20% | 50µM*
CC(=O)c1ccc(OCC(=O)Nc2cccc(S(=O)(=O)N3CCCC3)c2)cc1 | x | 6% | -16% | 20µM* | 22% | -2%
SMILES | Sfp inh | L3MBTL1 block | JMJD2A Tudor inh | G9a inh | HP1b chromo inh | BAZ2B inh
Cc1ccc(NCCCn2cnc3c(OCc4ccccc4)ncnc32)cc1C | x | x | 50µM* | x | u | x
Cc1cc2cc3c(cc2nc1SCC(=O)N1CCN(C(=O)c2ccco2)CC1)OCO3 | -15% | 0% | -35% | 50µM* | -13% | -34%
CCOc1ccc(S(=O)(=O)N2CCN(c3c(C)cccc3C)CC2)c2ccccc12 | x | x | 4% | 13%[59 µM] | 40% | -4%
CCCCN(C)CCCNC(=O)c1cc(Nc2ccc(OC)c(OC)c2)nc2ccccc12 | 3% | x | u | 71µM* | -6% | -26%
CC1CCn2c(nc3cc(C(=O)NCc4ccccc4)ccc32)C1 (stereo not given) | x | x | -7% | -2%[59 µM] | 29%[57 µM] | 5%
Cc1ccc(CCNC(=O)C(CC(C)C)NS(=O)(=O)c2ccc3c(c2)oc(=O)n3C)cc1 (stereo not given) | x | x | -12% | -10%[59 µM] | 27% | -14%
COc1ccc(Cl)cc1NC(=O)C(C)n1c(=O)cc(C(F)(F)F)c2c(C)nn(C)c21 (stereo not given) | x | x | -8% | 33%[59 µM] | -1% | 0%
O=C(C1CC(=O)N(c2ccc3c(c2)OCCO3)C1)N1CCN(Cc2ccccc2F)CC1 (stereo not given) | x | 0% | -3% | 18%[59 µM] | 37% | -3%
Nc1ccccc1Nc1cc(-c2ccccc2)nn1-c1cccc(Cl)c1 | 14% | u | 20µM* | u | 45µM* | 11µM*
CC(/C=C/c1ccco1)=N/NC(=O)OC(C)(C)C | -23% | -3% | -8% | 71µM* | 23% | -5%
CCN(c1ccccc1)S(=O)(=O)c1ccc(NC(=O)c2nc(S(C)(=O)=O)ncc2Cl)cc1 | 20µM* | x | u | 32µM* | 4% | -33%
Cc1ccc(C)c(CN2CCCN(Cc3ccccc3C)S2(=O)=O)c1 | x | x | 57% | 45%[59 µM] | 113% | 53%
O=C1c2ccccc2C(=O)N1/N=C/c1ccc(O)c(O)c1 | -30% | u | 8.9µM* | 11µM* | -20%[57 µM] | u
CCOC(=O)N1CCN(C(=O)CSc2nc3nc(C)cc(C)n3n2)CC1 | x | 1% | -3% | x | 38% | x
Cc1ccc(C)c(-c2nnc(NC(=O)Cc3ccccc3)o2)c1 | 24% | x | -9% | x | 77% | -8%
COc1ccc(-c2oc3ccc(-c4cc(OC)c(OC)c(OC)c4)cc3c2-c2ccc(OC)nc2)cc1 | -21% | 1% | -19% | x | 31% | u
Cn1c(SCC(=O)N/N=C/c2ccco2)nc2ccccc21 | 11% | -1% | -9% | -3% | 39% | -26%
CCOc1ccc(NC(=O)CC(NCc2ccccn2)C(=O)O)cc1 (stereo not given) | 18% | x | 11µM* | u | 42% | 1.4µM*
Nc1ccc2nc(CCCO)[nH]c2c1 | 4% | x | -10% | 28µM* | 34% | 50µM*
Cc1ccccc1-c1cccc([C@@H]2C[C@H]3CN(Cc4cccnc4)C(=O)[C@]34CCCN24)c1 | 0% | -14% | u | 50µM* | -12% | -27%
Cc1ccc2c(c1)C(c1ccccc1)N(C(=O)c1cccc([N+](=O)[O-])c1)CC(=O)N2 (stereo not given) | 6% | x | -27% | -39% | u | -26%

Compound activity: PubChem, National Center for Advancing Translational Sciences (NCATS)
